Where a name gives a salt, the structure may show the parent alone.
Columns and labels:
Conditions in all cases: incubation time: 27 h, anaerobic, 37 °C;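 for the amine columns active = adjusted P below 0.05 in both replicates with a change the same way and a mean fold change under 0.8 or over 1.25; inactive = the rest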
[1] = test system: Clostridium sporogenes DSM 1664; experiment: growth (OD595) fold change vs plate DMSO controls (fold change (ratio)); higher = more growth
Outline: (§1)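 Growth is the fold change relative to the median of plate DMSO controls. Readings came from anaerobic mGAM cultures in 96-well plates grown for 27 h at 37 °C and read at 595 nm. They were blank-subtracted, corrected for compound background with 20 µM compound solutions in water, and converted to OD with a calibration factor of 5. Values are means of 2 biological replicates, and fold changes above 1.5 were set to NA.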

[2] = test system: Escherichia coli IAI1; experiment: as above
Outline: as §1

[3] = test system: Klebsiella aerogenes DSM 30053; experiment: as above
Outline: as §1

[4] = test system: Ruminococcus gnavus DSM 108212; experiment: as above
Outline: as §1

[5] = test system: Klebsiella aerogenes DSM 30053; experiment: fold change of Histamine concentration vs plate DMSO controls (fold change (ratio)); higher = more amine produced, active = hit call of the paper (significant change in both replicates, either direction)
Outline: (§2)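 Amines were quantified by LC–triple-quadrupole MS in dynamic MRM mode against external calibration curves, with drift correction within each batch. The samples were whole anaerobic mGAM cultures of four gut bacterial strains, grown for 27 h at 37 °C in 80 µL wells and extracted with cold acetonitrile/methanol with 0.1% formic acid, then centrifuged. Values are reported as fold change over DMSO controls on the same plate. The mean of 2 biological replicates is given.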

[6] = test system: Clostridium sporogenes DSM 1664; experiment: fold change of Tryptamine concentration vs plate DMSO controls (fold change (ratio)); higher = more amine produced, active = hit call of the paper (significant change in both replicates, either direction)
Outline: as §2

[7] = test system: Ruminococcus gnavus DSM 108212; experiment: as above
Outline: as §2

[8] = test system: Escherichia coli IAI1; experiment: fold change of Putrescine concentration vs plate DMSO controls (fold change (ratio)); higher = more amine produced, active = hit call of the paper (significant change in both replicates, either direction)
Outline: as §2

[9] = test system: Klebsiella aerogenes DSM 30053; experiment: as above
Outline: as §2

[10] = test system: Escherichia coli IAI1; experiment: fold change of Cadaverine concentration vs plate DMSO controls (fold change (ratio)); higher = more amine produced, active = hit call of the paper (significant change in both replicates, either direction)
Outline: as §2

[11] = test system: Klebsiella aerogenes DSM 30053; experiment: as above
Outline: as §2

[12] = test system: Ruminococcus gnavus DSM 108212; experiment: fold change of 2-Phenylethylamine concentration vs plate DMSO controls (fold change (ratio)); higher = more amine produced, active = hit call of the paper (significant change in both replicates, either direction)
Outline: as §2

| Structure (SMILES) | growth [1] | growth [2] | growth [3] | growth [4] | fold change of Histamine concentration [5] | fold change of Tryptamine concentration [6] | fold change of Tryptamine concentration [7] | fold change of Putrescine concentration [8] | fold change of Putrescine concentration [9] | fold change of Cadaverine concentration [10] | fold change of Cadaverine concentration [11] | fold change of 2-Phenylethylamine concentration [12] |
| --- | --- | --- | --- | --- | --- | --- | --- | --- | --- | --- | --- | --- |
| CC1=NN(c2ccccc2)C(=O)C1 [Edaravone] (20 µM) | 0.889 | 1.03 | 1.02 | 0.963 | 0.97 (inactive) | 0.939 (inactive) | 1.01 (inactive) | 1.03 (inactive) | 1.02 (inactive) | 0.986 (inactive) | 1.01 (inactive) | 0.984 (inactive) |
| CC1(C)OC(=O)NC1=O [Dimethadione] (20 µM) | 0.999 | 0.98 | 0.949 | 1.02 | 0.952 (inactive) | 1.03 (inactive) | 0.747 (inactive) | 1.02 (inactive) | 1 (inactive) | 1.01 (inactive) | 0.992 (inactive) | 0.853 (inactive) |
| CN(C)CCCN1c2ccccc2Sc2ccc(C(F)(F)F)cc21 [Triflupromazine hydrochloride] (20 µM) | 1.08 | 1.04 | 1.01 | 1.21 | 0.959 (inactive) | 1.05 (inactive) | 0.814 (inactive) | 1.01 (inactive) | 0.998 (inactive) | 1.08 (inactive) | 1.01 (inactive) | 0.821 (inactive) |
| COC(=O)C1=C(C)NC(C)=C(C(=O)OCC(C)C)C1c1ccccc1[N+](=O)[O-] (stereo unspecified) [Nisoldipine] (20 µM) | 0.851 | 1.13 | 1.02 | 0.871 | 0.949 (inactive) | 1.06 (inactive) | 0.899 (inactive) | 1.1 (inactive) | 1 (inactive) | 0.981 (inactive) | 1.01 (inactive) | 0.898 (inactive) |
| NS(=O)(=O)c1cc(Cl)c(Cl)c(S(N)(=O)=O)c1 [Dichlorphenamide] (20 µM) | 0.963 | 0.998 | 1.2 | 0.536 | 0.902 (inactive) | 0.966 (inactive) | 0.572 (inactive) | 1.06 (inactive) | 1.01 (inactive) | 0.995 (inactive) | 1.03 (inactive) | 0.54 (inactive) |
| CC(C)(CO)[C@@H](O)C(=O)NCCC(=O)NCCSSCCNC(=O)CCNC(=O)[C@H](O)C(C)(C)CO [D-Pantethine] (20 µM) | 1.09 | 0.976 | 1.02 | 0.955 | 0.976 (inactive) | 1.03 (inactive) | 0.986 (inactive) | 1 (inactive) | 1.03 (inactive) | 1.03 (inactive) | 1 (inactive) | 1.02 (inactive) |
| Cc1cccn2c(=O)c(-c3nnn[nH]3)cnc12 [Pemirolast potassium] (20 µM) | 0.934 | 0.984 | 0.975 | 0.807 | 1.03 (inactive) | 1.02 (inactive) | 1.01 (inactive) | 0.994 (inactive) | 1.01 (inactive) | 0.992 (inactive) | 1 (inactive) | 1.04 (inactive) |
| OC[C@H]1O[C@H](O[C@H]2O[C@H](CO)[C@@H](O)[C@H](O)[C@H]2O)[C@H](O)[C@@H](O)[C@@H]1O [Trehalose dihydrate] (20 µM) | 1 | 1.04 | 1.08 | 1.11 | 0.919 (inactive) | 0.967 (inactive) | 1.06 (inactive) | 1.02 (inactive) | 0.986 (inactive) | 0.988 (inactive) | 1 (inactive) | 1.09 (inactive) |
| COC(=O)[C@H](Cc1ccccc1)NC(=O)[C@H](CC(=O)O)NCCC(C)(C)C [Neotame] (50 µM) | 1.05 | 1 | 1.04 | 1.07 | 0.99 (inactive) | 1.05 (inactive) | 1.01 (inactive) | 1.01 (inactive) | 1.01 (inactive) | 0.933 (inactive) | 1.02 (inactive) | 1.02 (inactive) |
| CCN(CC)CCNC(=O)COc1ccc(OC)cc1 [Mefexamide hydrochloride] (20 µM) | 0.963 | 1.01 | 1.08 | 1.05 | 0.874 (inactive) | 1.07 (inactive) | 1.01 (inactive) | 1.02 (inactive) | 0.961 (inactive) | 1.05 (inactive) | 1.02 (inactive) | 0.977 (inactive) |
| CCCCCNC(=N)N/N=C/c1c[nH]c2ccc(OC)cc12 [Tegaserod maleate] (20 µM) | 0.905 | 1.01 | 1 | 1.08 | 0.983 (inactive) | 0.923 (inactive) | 0.791 (inactive) | 0.992 (inactive) | 0.997 (inactive) | 1.04 (inactive) | 1 (inactive) | 0.994 (inactive) |
| CC(=O)Nc1c(I)c(C(=O)N[C@H]2C(O)O[C@H](CO)[C@@H](O)[C@@H]2O)c(I)c(N(C)C(C)=O)c1I (stereo partly specified) [Metrizamide] (20 µM) | 1.03 | 1.22 | 1.04 | 0.799 | 0.994 (inactive) | 1.05 (inactive) | 1.06 (inactive) | 1.22 (inactive) | 0.994 (inactive) | 0.971 (inactive) | 1 (inactive) | 1.08 (inactive) |
| CN(C)CCCO[C@@H]1[C@H]2OC(C)(C)O[C@H]2O[C@@H]1[C@H](O)CO [Amiprilose hydrochloride] (20 µM) | 1.09 | 1.03 | 1.01 | 1.1 | 1.07 (inactive) | 1.04 (inactive) | 1.04 (inactive) | 0.973 (inactive) | 1.02 (inactive) | 0.994 (inactive) | 0.992 (inactive) | 1.01 (inactive) |
| C=CC1=C(C(=O)O)N2C(=O)[C@@H](NC(=O)/C(=N\O)c3csc(N)n3)[C@H]2SC1 [Cefdinir] (20 µM) | 0 | 0 | 0.757 | 0 | 1.22 (inactive) | 0.0307 (active) | 0.04 (active) | 0.208 (active) | 0.979 (inactive) | 0.77 (inactive) | 1.03 (inactive) | 0.0439 (active) |
| CCN1C(=O)NC(c2ccccc2)C1=O (stereo unspecified) [Ethotoin] (20 µM) | 0.983 | 0.999 | 0.982 | 1.14 | 1.06 (inactive) | 0.942 (inactive) | 0.879 (inactive) | 0.991 (inactive) | 0.991 (inactive) | 0.999 (inactive) | 0.981 (inactive) | 0.855 (inactive) |
| COc1cccc(CCc2ccccc2OCC(CN(C)C)OC(=O)CCC(=O)O)c1 (stereo unspecified) [Sarpogrelate hydrochloride] (20 µM) | 1.19 | 0.978 | 1.02 | 0.991 | 0.977 (inactive) | 0.989 (inactive) | 0.97 (inactive) | 1.02 (inactive) | 0.999 (inactive) | 1.03 (inactive) | 0.996 (inactive) | 0.961 (inactive) |
| C[C@@H](CN1CC(=O)NC(=O)C1)N1CC(=O)NC(=O)C1 [Dexrazoxane hydrochloride] (20 µM) | 1.26 | 1.01 | 1.05 | 0.949 | 1.01 (inactive) | 0.997 (inactive) | 1.03 (inactive) | 0.979 (inactive) | 1.02 (inactive) | 0.988 (inactive) | 1.01 (inactive) | 1.02 (inactive) |
| C[C@]12CC[C@@H]3c4ccc(O)cc4C[C@@H](CCCCCCCCC[S+]([O-])CCCC(F)(F)C(F)(F)F)[C@H]3[C@@H]1CC[C@@H]2O (stereo partly specified) [Fulvestrant] (20 µM) | 1.25 | 1.06 | 1.03 | 1.13 | 0.97 (inactive) | 0.98 (inactive) | 1.2 (inactive) | 0.954 (inactive) | 0.979 (inactive) | 0.974 (inactive) | 1.02 (inactive) | 1.21 (inactive) |
| Clc1ccc2c(c1)C(N1CCNCC1)=Nc1ccccc1O2 [Amoxapine] (20 µM) | 1.21 | 1.03 | 1.01 | 1.37 | 0.961 (inactive) | 0.943 (inactive) | 0.983 (inactive) | 0.994 (inactive) | 0.974 (inactive) | 1.02 (inactive) | 1 (inactive) | 0.952 (inactive) |
| c1ccc(C2CN3CCSC3=N2)cc1 (stereo unspecified) [Tetramisole hydrochloride] (20 µM) | 0.855 | 0.574 | 1.07 | 0.976 | 1.04 (inactive) | 0.939 (inactive) | 1.01 (inactive) | 1.33 (inactive) | 1.03 (inactive) | 2 (active) | 0.992 (inactive) | 1.03 (inactive) |
| O=S(=O)(O)c1cc(O)ccc1O [Ethamsylate diethylammonium salt] (20 µM) | 0.89 | 0.975 | 0.98 | 0.997 | 1.07 (inactive) | 0.982 (inactive) | 1.05 (inactive) | 0.989 (inactive) | 1.02 (inactive) | 1.02 (inactive) | 0.99 (inactive) | 1.09 (inactive) |
| C[N+]1(C)CCC(=C(c2ccccc2)c2ccccc2)CC1 [Diphemanil methylsulfate] (20 µM) | 1.04 | 1.02 | 1.07 | 0.984 | 0.94 (inactive) | 1.17 (inactive) | 1.01 (inactive) | 0.958 (inactive) | 0.962 (inactive) | 1.02 (inactive) | 1.02 (inactive) | 1.06 (inactive) |
| CCC1(c2ccccc2)C(=O)NCNC1=O [Primidone] (20 µM) | 0.938 | 0.953 | 0.991 | 1.01 | 1.09 (inactive) | 0.973 (inactive) | 1.02 (inactive) | 0.982 (inactive) | 1.03 (inactive) | 0.999 (inactive) | 0.981 (inactive) | 1.03 (inactive) |

— the supplement of paper PMC12494721
